Test results from PubChem BioAssay AID651640 (Broad Institute, 2012).
Values joined by “and” are separate entries in the source; they are usually repeats but may differ in a detail not shown here. Identical values can stand only once. In all, about 350,000 compounds went through this assay and about 6,000 (1.7%) were called active. Roughly 5% stayed inconclusive and do not appear here. No stated cut-off is given here; in the data, active means CPE inhibition above about 20% (passing the limit was not always enough); inconclusive means no clear call, values can overlap the other calls; tested in BHK-21 cells. Shown is part of a subset that was picked to be rich in actives. Where a structure was tested more than once in an assay, its records may differ in their call.

Experiment: protection of cells from dengue 2 killing – plate reader, single concentration, primary screen (AID 651640);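 further: 0% = median of neutral control wells and 100% = median of positive control wells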
Conditions: DENV2-infected cells, cytopathic effect rescue, at 9.99 µM, stronger effect = higher value

Compound	CPE inhibition
C[C@H](CO)N1C[C@H](C)[C@H](CN(C)Cc2ccncc2)Oc2ccc(NC(=O)Nc3ccc(F)cc3)cc2C1=O	-10.5% (inactive)
COc1ccc2c3c([nH]c2c1)[C@H](CO)N(C(=O)NC1CCCC1)CC31CN(C(=O)Nc2cccc(F)c2)C1	9.59% (inactive)
CCCNC(=O)N1CC2(C1)[C@H](c1ccccc1)[C@@H](CO)N2C(=O)C1CC1	16.7% (inactive)
C[C@H](CO)N1C[C@H](C)[C@@H](CN(C)S(=O)(=O)c2cccs2)OCCCC[C@H](C)Oc2ccc(NS(=O)(=O)c3ccccc3)cc2C1=O	-5.76% (inactive)
O=C(C[C@@H]1CC[C@H](NS(=O)(=O)c2ccc(F)cc2)[C@@H](CO)O1)NCc1ccccc1F	1.66% (inactive)
CCCC#Cc1ccc([C@H]2[C@@H](CO)N(C(=O)C3CC3)[C@H]2C#N)cc1	39.4% (active)
CO[C@@H]1CN(C)C(=O)c2cc(NC(=O)c3cnccn3)ccc2OC[C@@H](C)N(CC2CC2)C[C@H]1C	-5.97% (inactive)
C[C@@H]1CCCCO[C@H](CN(C)C(=O)NC2CCCCC2)[C@H](C)CN([C@@H](C)CO)C(=O)c2cc(NC(=O)C3CCCCC3)ccc2O1	-2.82% (inactive)
C[C@H](CO)N1C[C@H](C)[C@H](CN(C)Cc2ccc(C(=O)O)cc2)Oc2ccc(NS(=O)(=O)c3cn(C)cn3)cc2CC1=O	-5.77% (inactive)
C[C@@H](NC(=O)C[C@@H]1C[C@@H]2c3cc(NC(=O)c4cccnc4)ccc3O[C@@H]2[C@H](CO)O1)c1ccccc1	-1.39% (inactive)
COc1ccccc1C#Cc1ccc([C@H]2[C@H](CO)N3CCCCN(C(=O)C4CCC4)C[C@@H]23)cc1	-8.41% (inactive)
O=C(C[C@H]1C[C@H]2c3cc(NC(=O)Cc4ccncc4)ccc3O[C@H]2[C@@H](CO)O1)NCc1cccc(F)c1	-1.57% (inactive)
C[C@@H]1CCCCO[C@H](CN(C)Cc2ccccc2)[C@@H](C)CN([C@H](C)CO)C(=O)c2cc(NC(=O)Cc3ccccc3)ccc2O1	-14% (inactive)
CCS(=O)(=O)Nc1ccc(C(=O)NCCSc2ccccc2)cc1	32% (active)
O=C(C[C@@H]1CC[C@H](NC(=O)C2CCOCC2)[C@@H](CO)O1)Nc1ccccc1	6.72% (inactive)
CCN1C(=O)[C@H]2[C@@H](c3ccccc3)N[C@]3(CCCN(Cc4ccc(C)cc4)C3=O)[C@H]2C1=O	-9.89% (inactive)
C[C@@H]1CN([C@H](C)CO)C(=O)c2cccc(NC(=O)NC3CCCCC3)c2O[C@@H]1CN(C)CC1CCCCC1	-11% (inactive)
Cc1cc(C(=O)NNC(=O)c2ccccc2O)c(C)o1	-2.62% (inactive)
COc1ccc(C(=O)N2C[C@@H]3[C@H](c4ccccc42)[C@H](CO)N3Cc2ccc3c(c2)OCO3)cc1	-6.95% (inactive)
CCc1ccc2c(c1)NC(=O)C2(C)Cc1ccc(OC(F)(F)F)cc1 (configuration not stated)	48.3% (active)
CO[C@@H]1CN(C)C(=O)c2ccc(NS(=O)(=O)c3cccc(C)c3)cc2OC[C@@H](C)NC[C@H]1C	10.6% (inactive)
C[C@H]1CN([C@@H](C)CO)S(=O)(=O)c2ccc(C#Cc3ccccc3)cc2O[C@@H]1CN(C)C(=O)C1CC1	19.8% (inactive)
Cc1noc(C)c1S(=O)(=O)Nc1ccc2c(c1)C(=O)N([C@@H](C)CO)C[C@@H](C)[C@H](CN(C)Cc1ccc(-c3ccccc3)cc1)O2	35.7% (active)
CO[C@H]1CN(C)C(=O)c2ccc(NC(=O)C3CCOCC3)cc2OC[C@H](C)NC[C@H]1C	-0.477% (inactive)

Compound	CPE inhibition
COc1ccccc1-c1cnc2c(c1)C(=O)N([C@H](C)CO)C[C@@H](C)[C@@H](CN(C)CC1CCCC1)O2	23.1% (inactive)
C[C@@H]1CCCCO[C@@H](CN(C)C(=O)CCCN(C)C)[C@H](C)CN([C@@H](C)CO)C(=O)c2cc(NC(=O)Nc3ccccc3)ccc2O1	-0.42% (inactive)
CC(C)NC(=O)N(C)C[C@H]1Oc2ccc(N(C)C)cc2C(=O)N([C@@H](C)CO)C[C@H]1C	-2.75% (inactive)
CCC(=O)Nc1ccc2c(c1)nc(CCN1CCN(c3ccccn3)CC1)n2C	0.997% (inactive)
CO[C@@H]1CN(C)C(=O)c2ccc(NC(=O)Nc3ccccc3)cc2OC[C@@H](C)N(C(=O)Nc2c(C)noc2C)C[C@@H]1C	-2.63% (inactive)
O=S(=O)(Cc1ccccc1)N1CCCCN2[C@@H](CO)[C@H](c3ccc(-c4ccccc4)cc3)[C@@H]2C1	59% (active)
C[C@@H]1CN([C@H](C)CO)C(=O)c2cc(NC(=O)Nc3ccccc3)ccc2O[C@@H](C)CCCCO[C@@H]1CN(C)Cc1ccncc1	-2.85% (inactive)
C[C@@H]1CCCCO[C@@H](CN(C)C(=O)Nc2ccc(F)cc2)[C@H](C)CN([C@@H](C)CO)C(=O)c2cc(NS(C)(=O)=O)ccc2O1	-6.59% (inactive)
COc1ccc(S(=O)(=O)Nc2ccc3c(c2)CC(=O)N([C@H](C)CO)C[C@H](C)[C@H](CN(C)C(=O)Nc2ccccc2)O3)cc1	-6.98% (inactive)
CNC(=O)C[C@@H]1CC[C@@H]2[C@@H](COc3ccc(NC(=O)Cc4cccs4)cc3C(=O)N2C)O1	-1.22% (inactive)
COc1ccc(S(=O)(=O)N(C)C[C@@H]2OCCCC[C@@H](C)Oc3ccc(NC(=O)CCCN(C)C)cc3C(=O)N([C@@H](C)CO)C[C@@H]2C)cc1	0.066% (inactive)
O=C(C[C@@H]1C[C@H]2c3cc(NC(=O)NC4CCCCC4)ccc3O[C@H]2[C@H](CO)O1)NCc1ccncc1	-3.13% (inactive)
Cc1noc(C)c1NC(=O)Nc1cccc2c1O[C@H](CN(C)S(C)(=O)=O)[C@H](C)CN([C@H](C)CO)C2=O	6.73% (inactive)
CN(C)CC#Cc1ccc([C@H]2[C@@H](CO)N(C(=O)C3CCC3)[C@H]2C#N)cc1	87.1% (active)
Cc1noc(C)c1NC(=O)Nc1ccc2c(c1)C(=O)N([C@H](C)CO)C[C@H](C)[C@@H](CN(C)S(=O)(=O)c1cn(C)cn1)O2	8.16% (inactive) and 22.2% (active)
C[C@@H]1CCCCO[C@@H](CN(C)C(=O)NC2CCCCC2)[C@H](C)CN([C@@H](C)CO)C(=O)c2cc(NC(=O)Nc3ccc(F)cc3)ccc2O1	24.1% (active)
O=C(N[C@H]1CC[C@H](CCNS(=O)(=O)c2ccc(F)cc2)O[C@H]1CO)C1CCC1	0.0715% (inactive)
C[C@@H]1CCCCO[C@@H](CN(C)S(=O)(=O)c2ccccc2)[C@@H](C)CN([C@@H](C)CO)C(=O)c2cc(NS(=O)(=O)c3cn(C)cn3)ccc2O1	-3.06% (inactive)
CCC(=O)N1CC2(C1)[C@H](c1ccccc1)[C@@H](CO)N2C(=O)c1ccccc1	-0.875% (inactive)
CCN(CC(=O)Nc1ccc(C)c(S(=O)(=O)N(C)C)c1)Cc1ccccc1	7.9% (inactive)
C[C@@H]1CN([C@H](C)CO)C(=O)c2cccc(NC(=O)c3cnccn3)c2O[C@@H]1CN(C)Cc1ccncc1	5.84% (inactive)
O=C(Nc1ccccc1F)N1CCCCN2[C@H](CO)[C@@H](c3ccc(-c4cccnc4)cc3)[C@H]2C1	5.39% (inactive)
Cc1ccc(S(=O)(=O)N(C)C[C@H]2OCCCC[C@@H](C)Oc3ccc(NC(=O)NC4CCCCC4)cc3C(=O)N([C@H](C)CO)C[C@@H]2C)cc1	0.877% (inactive)
CCCNC(=O)N1[C@H](CO)[C@H](c2ccccc2)[C@H]1CNC(=O)C1CCCCC1	-12% (inactive)

Compound	CPE inhibition
C[C@@H]1CCCCO[C@@H](CN(C)S(=O)(=O)c2cccs2)[C@@H](C)CN([C@@H](C)CO)C(=O)c2cc(NS(=O)(=O)c3ccc(F)cc3)ccc2O1	-8.5% (inactive)
CO[C@H]1CN(C)C(=O)c2cc(NC(=O)c3cnccn3)ccc2OC[C@@H](C)N(CC2CC2)C[C@@H]1C	26.7% (active)
CO[C@H]1O[C@H](CO)[C@@H](OC(=O)Nc2ccc(C(F)(F)F)cc2)[C@H](OC(=O)Nc2ccc3c(c2)OCO3)[C@H]1OC(=O)Nc1ccc2c(c1)OCO2	3.41% (inactive)
COc1ccc2c3c([nH]c2c1)[C@@H](CO)N(Cc1cc(F)ccc1F)CC31CCN(C(=O)C2CCC2)CC1	8.85% (inactive)
C[C@@H]1CN([C@H](C)CO)S(=O)(=O)c2ccc(C3=CCCC3)cc2O[C@H]1CN(C)C(=O)Nc1ccc2c(c1)OCO2	21.4% (active)
Cc1cc([N+](=O)[O-])nn1Cc1ccc(F)cc1	-2.03% (inactive)
C[C@@H]1CCCCO[C@@H](CN(C)Cc2ccncc2)[C@H](C)CN([C@@H](C)CO)C(=O)c2cc(NS(=O)(=O)c3ccccc3)ccc2O1	-0.228% (inactive)
C[C@H]1CN([C@@H](C)CO)C(=O)Cc2cc(NC(=O)Nc3ccc(C(F)(F)F)cc3)ccc2O[C@H]1CN(C)Cc1ccc(C(=O)O)cc1	16.5% (inactive)
CC(=O)Nc1cccc(-c2ccnc3c2CC(C)(C(=O)NCc2ccco2)O3)c1 (configuration not stated)	32.1% (active)
N#C[C@@H]1[C@@H](c2ccc(C#Cc3cccc(F)c3)cc2)[C@@H](CO)N1C(=O)C1CCC1	-2.98% (inactive)
C[C@@H]1CCCCO[C@@H](CN(C)C(=O)C2CCCCC2)[C@H](C)CN([C@H](C)CO)C(=O)c2cc(NC(=O)Cc3ccccc3)ccc2O1	-2.34% (inactive)
CC(C)CC#Cc1ccc([C@@H]2[C@@H](CO)N3C(=O)CN(C(=O)c4cnccn4)C[C@@H]23)cc1	-1.01% (inactive)
CN(C)CC(=O)N[C@@H]1C[C@@H]2O[C@H](CO)CC[C@@H]2O[C@@H]1CCc1ccc(C#Cc2ccccc2)cc1	6.51% (inactive)
COc1ccc(-c2ccc([C@@H]3[C@@H](CO)N4CCCCN(C(=O)NC(C)C)C[C@H]34)cc2)cc1	63.6% (active)
O=C(NCc1ccccc1Cl)[C@H]1[C@H](CO)[C@H]2Cn3c(cccc3=O)[C@H]2N1C(=O)C1CCC1	-3.74% (inactive)
Cc1noc(C)c1NC(=O)Nc1ccc2c(c1)C(=O)N([C@H](C)CO)C[C@@H](C)[C@@H](CN(C)Cc1ccncc1)OCCCC[C@H](C)O2	1.93% (inactive)
C[C@@H]1CN([C@H](C)CO)C(=O)c2cc(NS(=O)(=O)c3cccs3)ccc2O[C@@H](C)CCCCO[C@@H]1CN(C)S(=O)(=O)c1cccs1	-4.08% (inactive)
Cc1ccc(S(=O)(=O)N(C)C[C@@H]2OCCCC[C@H](C)Oc3ccc(NS(=O)(=O)c4cn(C)cn4)cc3C(=O)N([C@H](C)CO)C[C@@H]2C)cc1	-2.41% (inactive)
COc1ccc(S(=O)(=O)Nc2cccc3c2O[C@H](CN(C)S(=O)(=O)c2ccc(OC)cc2)[C@@H](C)CN([C@H](C)CO)C3=O)cc1	21.2% (active)
O=S(=O)(c1ccc(F)cc1)N1CC[C@@H]2[C@@H](CO)Nc3ccc(-c4ccccc4F)cc3[C@@H]21	77.9% (active)
O=C(C1CCCCC1)N1[C@H](CO)[C@@H](c2ccccc2)C12CN(Cc1cccc(Cl)c1)C2	27.1% (active)
CCC(=O)N(C)C[C@@H]1Oc2ncc(C3=CCCC3)cc2C(=O)N([C@H](C)CO)C[C@@H]1C	-6.55% (inactive)
C/C=C/c1ccc2c(c1)O[C@@H](CN(C)C(=O)Cc1ccccn1)[C@@H](C)CN([C@H](C)CO)S2(=O)=O	3.81% (inactive)
C[C@H](CO)N1C[C@H](C)[C@H](CN(C)C)Oc2ccc(NC(=O)Cc3ccccc3)cc2CC1=O	9.5% (inactive)
